# High-throughput results from PubChem.
# RE007 growth inh: less growth of the S. pombe RE007 Vpr strain | S. pombe RE007 Vpr strain, BacTiter-Glo ATP luminescence, 24 h | Potency, µM (highest dose often 92.2 µM), without a hit: at the highest dose activity change, negative = less growth, actives largely listed as inhibitors | 360,000 compounds, 0.21% hits | AID 651644; active means well fitted falling curve with a large enough effect; inconclusive means small, poorly fitted or top-dose-only effect; inactive means no such curve, though single readings can be large or run the other way; further: potency means the concentration at half of the fitted maximal effect; on the % scale 0 is the no-effect control and ±100 the full control effect; nearly all actives have a fitted effect of over 50% in size
#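 Fission yeast RE007 carrying one integrated HIV-1 vpr copy, seeded at OD 0.01 in PMG+AL medium with 23 nL pinned compound. Grown 24 h at 30 degrees; viability read by BacTiter-Glo luminescence after 5 min.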
# NS1 function inh: inhibitors of influenza NS1 protein function; Potency, µM (series often up to 46.1 µM), for inactives: top-dose activity, positive = more growth; 270,000 compounds, 0.4% hits; AID 2326; calls by dose curve; further: potency means the concentration at half of the fitted maximal effect; actives are rising curves; nearly all actives have a fitted effect of over 50% in size
#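 Compounds were scored for reversing the slow growth caused by influenza A NS1 in S. cerevisiae, measured by optical density at 600 nm. Assay medium contained 2% galactose at pH 6.0; NS1-free yeast of the same strain were the positive control.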
# TbPYK inhibitor: T. brucei pyruvate kinase inhibition; Q57TT1; TbPYK enzyme, Kinase-Glo Plus ATP luminescence, 45 min; Potency, µM (titrated, usually from 76.8 µM), for the others: at the highest dose activity, negative = inhibition, actives largely listed as inhibitors; 410,000 compounds, 0.12% hits; further: potency means the concentration at half of the fitted maximal effect; on the % scale 0 is the no-effect control and ±100 the full control effect; nearly all actives have a fitted effect of over 50% in size
#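 Glycolytic pyruvate kinase of T. brucei was incubated with substrate, test compound and 130 uM ADP for 45 minutes at room temperature. Luminescent Kinase-Glo Plus signal was measured after 10 minutes.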
# LmPK inh: inhibitors of Leishmania mexicana pyruvate kinase | purified LmPK, Kinase-Glo ATP luminescence, 1 h | Potency, µM (doses to about 57.5 µM), for inactives: at the top dose activity change, negative = inhibition, hits mostly inhibitors | 290,000 compounds, 0.37% hits | Q27686; further: potency means the concentration at half of the fitted maximal effect; on the % scale 0 is the no-effect control and ±100 the full control effect
# Target sequence (Q27686 whole entry, looked up): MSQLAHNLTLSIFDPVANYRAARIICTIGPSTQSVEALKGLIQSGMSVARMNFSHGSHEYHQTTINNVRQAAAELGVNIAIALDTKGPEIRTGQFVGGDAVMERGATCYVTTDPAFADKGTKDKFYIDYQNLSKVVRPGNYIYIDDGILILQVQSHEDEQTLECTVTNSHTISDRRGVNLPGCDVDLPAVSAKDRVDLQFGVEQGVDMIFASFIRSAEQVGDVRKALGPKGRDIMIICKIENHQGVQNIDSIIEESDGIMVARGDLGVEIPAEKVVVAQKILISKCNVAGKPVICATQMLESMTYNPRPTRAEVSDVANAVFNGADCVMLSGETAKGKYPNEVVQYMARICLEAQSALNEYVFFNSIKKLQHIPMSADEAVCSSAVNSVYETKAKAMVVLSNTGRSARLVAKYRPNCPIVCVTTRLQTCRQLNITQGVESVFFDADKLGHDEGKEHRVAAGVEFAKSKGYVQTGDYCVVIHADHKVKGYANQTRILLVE
#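 0.1 nM LmPK, 0.5 mM PEP, 0.1 mM ADP; 50 mM imidazole pH 7.2, 7 mM MgCl2, 50 mM KCl; 1 h RT. Kinase-Glo luminescence readout, normalized to no-enzyme (full inhibition) and uninhibited wells.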
# SARS PLP yeast: SARS-CoV PLP inhibition in yeast; S. cerevisiae expressing SARS-CoV PLpro, growth rescue; Potency, µM (series often up to 32.9 µM), for inactives: at the highest dose activity, positive = growth rescue, usual class: activators; 330,000 compounds, 0.19% hits; AID 485353; calls by dose curve; further: potency means the concentration at half of the fitted maximal effect; 0% is about no effect; nearly all actives have a fitted effect of over 55% in size
# Sm TGR inh: inhibitors of Schistosoma mansoni thioredoxin glutathione reductase. purified TGR, DTNB reduction, TNB absorbance 405 nm. Potency, µM (series often up to 114 µM), inactives show at the top dose activity change, negative = inhibition, most hits filed as inhibitors. 360,000 compounds, 3% hits. AID 485364; further: potency means the concentration at half of the fitted maximal effect; on the % scale 0 is the no-effect control and ±100 the full control effect; nearly all actives have a fitted effect of over 60% in size
#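 First, TGR (20 nM dispensed) and NADPH were mixed with compound. Second, a 15 min room-temperature incubation followed. Third, further NADPH and then DTNB were added to start the reaction. Finally, TNB absorbance was monitored kinetically.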
# NS1 inh valid: validation of influenza NS1 protein function inhibitors. shares compounds with NS1 function inh. influenza NS1 function cell assay, 15-point titration. activity change, negative = inhibition, % at 32.9 µM. 1,400 tested, under 10 active; calls by dose curve; further: 0% is about no effect
# PR8 titer: influenza NS1 inhibitors: inhibition of influenza A/PR/8/34 replication; MDCK infected influenza A/PR/8/34, virus titer TCID50; stronger effect = lower value; 95 compounds, 30% hits; shares compounds with NS1 function inh; virus titer (log TCID50), log10 TCID50 at 5 µM; AID 504647; call rule not given here
# Starred values were filed as active, the others as inactive; ? = inconclusive; · = not tested or not shown; [ ] = dose if it differs, or a comment. Sampled rows, rich in hits. Any-hit rate of the full collection: about 3.3%. Unless noted, the call rests on the fitted dose curve; in most records, active means well fitted curve in the direction sought with a large enough effect; inconclusive means small, poorly fitted or top-dose-only effect, or another doubt; inactive means no such curve, though single readings can be large; an effect the other way counts as inactive or inconclusive.
SMILES,RE007 growth inh,NS1 function inh,TbPYK inhibitor,LmPK inh,SARS PLP yeast,Sm TGR inh,NS1 inh valid,others
Cc1ccc(C2(C)NC(=O)N(CC(=O)NCCC3=CCCCC3)C2=O)cc1 (configuration not stated),-11%,11µM*,-1%,3%,9%,-6%,14,
O=C1CCC(C(=O)N2CCCCCC2)CN1CCc1ccc(Cl)cc1 (configuration not stated),29%,2µM*,-5%,4%,6%,1%,-14,
N#Cc1ccc(CN2CC[C@@]3(CCCN(S(=O)(=O)c4ccccc4)C3)C2)cc1,·,·,-5%,·,·,·,·,
O=C(Nc1nc2ccc(S(=O)(=O)N3CCCCC3)cc2s1)c1cccnc1,1%,-3%,?,-7%,-6%,-2%,·,
O=C1CC(N2CCOCC2)C(=O)N1Cc1ccc(N2CCCC2=O)cc1 (configuration not stated),-3%,-7%,2%,1%,0%,-1%[11.4 µM],·,
O=C(CSc1nnnn1Cc1ccccc1)c1ccc(F)cc1,7%,7.9µM*,-10%,6%,0%,3%,25,
S=c1[nH]nc(-c2ccncc2)n1Cc1ccccc1,6%,10%,?,?,1%,1%,·,
CC1(C)S[C@@H]2[C@H](NC(=O)C3(N)CCCCC3)C(=O)N2[C@@H]1C(=O)O,·,-5%,·,·,·,·,·,
COc1ccccc1NC(=O)CSc1nc(O)c(C/C=C/c2ccccc2)c(=O)[nH]1,·,·,0%,·,·,-4%,·,
O=C1CCCC2=C1C(c1ccc(Br)cc1)c1c([nH]c(=S)[nH]c1=O)N2 (configuration not stated),36%,6.3µM*,-28%,-2%,9%,-4%,13,
Cc1cc(-c2nnc3n2N=C(c2ccc(-c4ccccc4)cc2)CS3)n[nH]1,27%,3.2µM*,-8%,2%,-15%,1%,?,
CC(NC(=O)c1ccccc1Cl)c1ccc(-n2ccnc2)cc1 (configuration not stated),7%,·,-4%,·,·,·,·,
COc1ccccc1-n1c(SCC(=O)Nc2cccc(C(=O)O)c2)nnc1-c1ccccc1C,-6%,13µM*,0%,11%,17%,10%,30,
COc1cc(NC(=O)CN2CC(c3ccccc3)CC2=O)cc(OC)c1 (configuration not stated),-8%,-26%,-8%,2%,19%,6%,·,
COc1ccc2cc(C3CC=C(CO)CN3S(=O)(=O)c3ccccc3[N+](=O)[O-])n(C(=O)OC(C)(C)C)c2c1 (configuration not stated),14%,·,·,·,·,·,·,
Cc1cccc(N(CC(=O)NCCSCc2cccc(Cl)c2)S(=O)(=O)c2ccccc2)c1C,·,·,-1%,·,·,-2%,·,
Cc1nc2c(c(=O)n1CCC1=CCCCC1)c1nc3ccccc3nc1n2/N=C/c1ccco1,-10%,10µM*,-5%,4%,-14%,11µM*,-16,
CCOC(=O)[C@]1(CC(=O)O)CCCC1=O,·,1%,·,·,·,·,·,
CC1=C(C(=O)N2CCCC(N3CCN(c4ccccc4C)CC3)C2)OCCO1 (configuration not stated),18%,2.5µM*,-4%,5%,17%,-5%,1,
O=C(Nc1nc2ccc(S(=O)(=O)N3CCCCC3)cc2s1)c1ccncc1,5%,10µM*,6%,-3%,1%,1%,-28,
NCC(=O)NC1(C(=O)O)CCCC1,·,-6%,·,·,·,·,·,
CSc1nc2ccccc2cc1/C=C(\C#N)c1ccccc1,-2%,2µM*,2%,7%,4%,5%,7,
